This note sets out measurements from PMC7862700, “An all-to-all approach to the identification of sequence-specific readers for epigenetic DNA modifications on cytosine”.

Assay in all cases: DAPPL (digital affinity profiling via proximity ligation, sequencing); 10 mM Tris-HCl pH 7.5, 50 mM NaCl, 1 mM DTT, 4% glycerol, room temperature, 30 min; GST-TFs on glutathione beads, 16-mer random dsDNA library, 0.1% formaldehyde crosslink after washing; high values mean tight binding
One assay has as its target T1, FEV (Homo sapiens, UniProt Q99581 1-238).
T1 sequence: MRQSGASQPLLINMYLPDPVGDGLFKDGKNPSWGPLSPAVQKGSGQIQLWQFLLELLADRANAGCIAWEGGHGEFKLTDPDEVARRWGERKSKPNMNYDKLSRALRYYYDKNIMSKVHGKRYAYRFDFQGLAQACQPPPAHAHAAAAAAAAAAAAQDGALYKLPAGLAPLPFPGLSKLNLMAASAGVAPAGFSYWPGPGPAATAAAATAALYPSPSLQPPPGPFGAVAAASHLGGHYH
The conditions noted are these: protein: recombinant; tags: N-terminal GST; dsDNA, one strand shown. The method in brief: (§1)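 Human transcription factors carrying a GST fusion were produced in yeast, bound to glutathione beads, tagged with DNA barcodes and pooled together with a tag-only sample. Each pool was held with 200 nmole of a random double-stranded 16-mer DNA library in Tris/NaCl/DTT/glycerol buffer for 30 min at room temperature, then washed, crosslinked in 0.1% formaldehyde, proximity-ligated with BsaI/T4 ligase (1 h, 37 °C), PCR-amplified and sequenced on an Illumina NextSeq500. Binding signal is the read frequency of each hexamer for a given factor divided by its frequency in the tag-only sample.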

In the next assay the target is ETV5 (Homo sapiens, UniProt P41161 1-510). The settings on record: protein: recombinant; tags: N-terminal GST; dsDNA, one strand shown. The method in brief: as §1
A further assay concerns the target HSF1 (Homo sapiens, UniProt Q00613 1-529). The conditions noted are these: protein: recombinant; tags: N-terminal GST; chain copies: 3; dsDNA, one strand shown. Summed up:
as §1

The target of a further assay is T2, SPIC (Homo sapiens, UniProt Q8N5J4 1-248).
T2 sequence: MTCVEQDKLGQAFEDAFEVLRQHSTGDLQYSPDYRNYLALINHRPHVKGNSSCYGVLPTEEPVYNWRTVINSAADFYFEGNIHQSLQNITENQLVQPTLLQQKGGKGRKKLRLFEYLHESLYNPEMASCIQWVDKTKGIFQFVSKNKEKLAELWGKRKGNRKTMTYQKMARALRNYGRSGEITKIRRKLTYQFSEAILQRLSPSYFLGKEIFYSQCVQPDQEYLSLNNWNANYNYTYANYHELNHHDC
The settings on record: protein: recombinant; tags: N-terminal GST; dsDNA, one strand shown. The method in brief:
as §1

The next assay has as its target ELF4 (Homo sapiens, UniProt Q99607 1-663). The conditions noted are these: protein: recombinant; tags: N-terminal GST; dsDNA, one strand shown. The method in brief:
as §1

In the next assay the target is T3, ELK4 (Homo sapiens, UniProt P28324-2 1-405).
T3 sequence: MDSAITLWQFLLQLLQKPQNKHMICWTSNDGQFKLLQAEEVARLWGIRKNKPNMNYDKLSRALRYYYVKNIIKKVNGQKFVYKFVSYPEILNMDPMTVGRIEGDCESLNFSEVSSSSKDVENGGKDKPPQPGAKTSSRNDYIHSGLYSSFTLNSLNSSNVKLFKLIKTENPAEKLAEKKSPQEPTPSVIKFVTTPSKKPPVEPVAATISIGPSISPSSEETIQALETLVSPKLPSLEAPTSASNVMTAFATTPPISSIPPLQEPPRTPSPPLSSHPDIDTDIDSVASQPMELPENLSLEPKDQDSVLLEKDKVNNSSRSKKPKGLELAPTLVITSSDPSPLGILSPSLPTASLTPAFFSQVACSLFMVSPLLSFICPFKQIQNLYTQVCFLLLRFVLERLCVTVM
The conditions noted are these: protein: recombinant; tags: N-terminal GST; dsDNA, one strand shown. The method in brief: as §1

For the next assay, the target named is T4, ETV2 (Homo sapiens, UniProt O00321 1-342).
T4 sequence: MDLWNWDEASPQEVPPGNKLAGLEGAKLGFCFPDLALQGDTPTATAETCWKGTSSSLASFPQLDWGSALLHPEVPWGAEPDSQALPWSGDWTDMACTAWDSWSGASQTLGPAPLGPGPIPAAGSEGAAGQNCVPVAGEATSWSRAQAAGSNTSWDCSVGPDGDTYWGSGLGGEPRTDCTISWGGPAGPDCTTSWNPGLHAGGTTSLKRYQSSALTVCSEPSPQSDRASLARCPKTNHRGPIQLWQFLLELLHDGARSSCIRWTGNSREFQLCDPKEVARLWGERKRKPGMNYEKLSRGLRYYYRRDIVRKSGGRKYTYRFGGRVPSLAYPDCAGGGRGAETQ
The settings on record: protein: recombinant; tags: N-terminal GST; dsDNA, one strand shown. Summed up:
as §1

Another assay addresses T5, ELF3 (Homo sapiens, UniProt P78545 1-371).
T5 sequence: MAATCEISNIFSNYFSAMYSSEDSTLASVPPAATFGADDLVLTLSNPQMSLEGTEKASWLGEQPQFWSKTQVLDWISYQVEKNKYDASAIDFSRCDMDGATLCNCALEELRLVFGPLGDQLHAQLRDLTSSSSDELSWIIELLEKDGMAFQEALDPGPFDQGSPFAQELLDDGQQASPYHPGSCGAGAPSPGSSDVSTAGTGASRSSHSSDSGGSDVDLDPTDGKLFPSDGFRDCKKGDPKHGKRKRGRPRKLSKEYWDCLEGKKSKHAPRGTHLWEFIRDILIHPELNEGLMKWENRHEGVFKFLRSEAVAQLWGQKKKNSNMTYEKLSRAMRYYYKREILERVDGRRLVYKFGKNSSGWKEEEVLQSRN
The conditions noted are these: protein: recombinant; tags: N-terminal GST; dsDNA, one strand shown. The method in brief:
as §1

The next assay deals with CRX (Homo sapiens, UniProt O43186 1-299). The settings on record: protein: recombinant; tags: N-terminal GST; dsDNA, one strand shown. The method in brief: as §1
The target of a further assay is ETV1 (Homo sapiens, UniProt P50549 1-477). The settings on record: protein: recombinant; tags: N-terminal GST; dsDNA, one strand shown. Summed up:
as §1

A further assay deals with T6, ERF (Homo sapiens, UniProt P50548 1-548).
T6 sequence: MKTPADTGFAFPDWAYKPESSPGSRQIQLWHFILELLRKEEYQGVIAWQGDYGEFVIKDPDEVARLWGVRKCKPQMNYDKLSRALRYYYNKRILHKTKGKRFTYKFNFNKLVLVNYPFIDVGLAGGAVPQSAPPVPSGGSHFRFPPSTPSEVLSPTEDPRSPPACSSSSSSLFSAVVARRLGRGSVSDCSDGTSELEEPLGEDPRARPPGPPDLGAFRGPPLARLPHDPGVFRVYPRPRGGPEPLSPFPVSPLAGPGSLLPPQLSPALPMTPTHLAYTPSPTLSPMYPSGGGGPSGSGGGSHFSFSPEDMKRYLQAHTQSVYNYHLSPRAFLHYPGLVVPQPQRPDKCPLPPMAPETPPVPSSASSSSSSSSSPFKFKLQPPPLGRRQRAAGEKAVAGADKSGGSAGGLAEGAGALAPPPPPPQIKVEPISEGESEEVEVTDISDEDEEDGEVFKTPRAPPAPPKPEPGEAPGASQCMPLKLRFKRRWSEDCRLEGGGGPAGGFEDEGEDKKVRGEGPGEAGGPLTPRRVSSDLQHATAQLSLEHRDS
The settings on record: protein: recombinant; tags: N-terminal GST; dsDNA, one strand shown. Summed up:
as §1

The target of another assay is T7, ETV3L (Homo sapiens, UniProt Q6ZN32 1-361).
T7 sequence: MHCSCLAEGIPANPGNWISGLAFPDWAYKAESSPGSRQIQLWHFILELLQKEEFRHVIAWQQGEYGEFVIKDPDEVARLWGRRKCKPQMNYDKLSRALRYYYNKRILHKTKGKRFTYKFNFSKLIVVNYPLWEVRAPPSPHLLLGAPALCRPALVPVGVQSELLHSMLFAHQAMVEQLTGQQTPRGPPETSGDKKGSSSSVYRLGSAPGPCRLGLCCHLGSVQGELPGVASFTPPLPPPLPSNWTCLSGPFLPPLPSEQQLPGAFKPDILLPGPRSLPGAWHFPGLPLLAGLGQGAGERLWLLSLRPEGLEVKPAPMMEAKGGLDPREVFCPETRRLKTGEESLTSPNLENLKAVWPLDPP
The settings on record: protein: recombinant; tags: N-terminal GST; dsDNA, one strand shown. The method in brief:
as §1

In another assay the target is T8, ETS2 (Homo sapiens, UniProt P15036 1-469).
T8 sequence: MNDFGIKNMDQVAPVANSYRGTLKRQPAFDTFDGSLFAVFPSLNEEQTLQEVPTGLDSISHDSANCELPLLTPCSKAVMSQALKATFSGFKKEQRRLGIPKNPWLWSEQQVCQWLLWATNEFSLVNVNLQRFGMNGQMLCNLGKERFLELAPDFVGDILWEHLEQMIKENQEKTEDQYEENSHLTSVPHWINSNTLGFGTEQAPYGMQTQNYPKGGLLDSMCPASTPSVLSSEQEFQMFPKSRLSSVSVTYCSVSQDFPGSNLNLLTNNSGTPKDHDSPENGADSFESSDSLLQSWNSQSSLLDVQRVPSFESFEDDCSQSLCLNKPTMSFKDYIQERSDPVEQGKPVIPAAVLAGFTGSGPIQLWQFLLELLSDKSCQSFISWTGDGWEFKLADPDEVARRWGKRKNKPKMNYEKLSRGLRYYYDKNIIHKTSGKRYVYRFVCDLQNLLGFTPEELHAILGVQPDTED
The conditions noted are these: protein: recombinant; tags: N-terminal GST; dsDNA, one strand shown. Summed up: as §1

The next assay deals with T9, SPDEF (Homo sapiens, UniProt O95238 1-335).
T9 sequence: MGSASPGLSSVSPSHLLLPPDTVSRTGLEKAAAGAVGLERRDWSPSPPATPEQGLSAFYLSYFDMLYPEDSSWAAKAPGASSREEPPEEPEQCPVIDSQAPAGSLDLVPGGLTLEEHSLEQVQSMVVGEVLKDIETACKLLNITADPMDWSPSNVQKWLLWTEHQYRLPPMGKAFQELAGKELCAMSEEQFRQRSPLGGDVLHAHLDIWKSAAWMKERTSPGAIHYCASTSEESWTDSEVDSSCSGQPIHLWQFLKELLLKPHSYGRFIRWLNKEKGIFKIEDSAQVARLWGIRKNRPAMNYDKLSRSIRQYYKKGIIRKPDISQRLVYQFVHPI
The settings on record: protein: recombinant; tags: N-terminal GST; dsDNA, one strand shown. The method in brief:
as §1

Another assay deals with T10, ETV7 (Homo sapiens, UniProt Q9Y603 1-341).
T10 sequence: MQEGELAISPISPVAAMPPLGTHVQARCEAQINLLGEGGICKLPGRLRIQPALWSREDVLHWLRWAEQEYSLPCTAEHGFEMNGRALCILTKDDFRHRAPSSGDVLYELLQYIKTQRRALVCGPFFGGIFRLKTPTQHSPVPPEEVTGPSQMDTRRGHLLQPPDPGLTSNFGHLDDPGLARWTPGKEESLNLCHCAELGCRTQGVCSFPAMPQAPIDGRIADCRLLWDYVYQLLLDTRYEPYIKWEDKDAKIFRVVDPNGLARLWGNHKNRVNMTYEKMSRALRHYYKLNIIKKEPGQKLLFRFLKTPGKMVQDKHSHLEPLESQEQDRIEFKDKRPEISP
The conditions noted are these: protein: recombinant; tags: N-terminal GST; dsDNA, one strand shown. The method in brief:
as §1

The next assay has as its target T11, ELF5 (Homo sapiens, UniProt Q9UKW6-2 1-255).
T11 sequence: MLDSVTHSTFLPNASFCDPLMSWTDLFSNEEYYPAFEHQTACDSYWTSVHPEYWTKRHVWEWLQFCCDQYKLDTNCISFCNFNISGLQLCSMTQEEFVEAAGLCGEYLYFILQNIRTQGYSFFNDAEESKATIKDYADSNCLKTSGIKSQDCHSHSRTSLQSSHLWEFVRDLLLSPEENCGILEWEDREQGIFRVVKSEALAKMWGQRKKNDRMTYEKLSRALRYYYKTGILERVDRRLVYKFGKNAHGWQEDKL
The conditions noted are these: protein: recombinant; tags: N-terminal GST; dsDNA, one strand shown. The method in brief:
as §1

The target of another assay is T12, ETV3 (Homo sapiens, UniProt P41162-2 1-143).
T12 sequence: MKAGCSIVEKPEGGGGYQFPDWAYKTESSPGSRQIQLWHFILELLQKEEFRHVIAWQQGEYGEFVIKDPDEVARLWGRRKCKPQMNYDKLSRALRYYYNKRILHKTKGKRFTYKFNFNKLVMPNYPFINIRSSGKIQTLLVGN
The settings on record: protein: recombinant; tags: N-terminal GST; dsDNA, one strand shown. Summed up:
as §1

The next assay deals with ETV6 (Homo sapiens, UniProt P41212 1-452). The conditions noted are these: protein: recombinant; tags: N-terminal GST; dsDNA, one strand shown. The method in brief:
as §1

ELF4, sequence (Q99607 whole entry): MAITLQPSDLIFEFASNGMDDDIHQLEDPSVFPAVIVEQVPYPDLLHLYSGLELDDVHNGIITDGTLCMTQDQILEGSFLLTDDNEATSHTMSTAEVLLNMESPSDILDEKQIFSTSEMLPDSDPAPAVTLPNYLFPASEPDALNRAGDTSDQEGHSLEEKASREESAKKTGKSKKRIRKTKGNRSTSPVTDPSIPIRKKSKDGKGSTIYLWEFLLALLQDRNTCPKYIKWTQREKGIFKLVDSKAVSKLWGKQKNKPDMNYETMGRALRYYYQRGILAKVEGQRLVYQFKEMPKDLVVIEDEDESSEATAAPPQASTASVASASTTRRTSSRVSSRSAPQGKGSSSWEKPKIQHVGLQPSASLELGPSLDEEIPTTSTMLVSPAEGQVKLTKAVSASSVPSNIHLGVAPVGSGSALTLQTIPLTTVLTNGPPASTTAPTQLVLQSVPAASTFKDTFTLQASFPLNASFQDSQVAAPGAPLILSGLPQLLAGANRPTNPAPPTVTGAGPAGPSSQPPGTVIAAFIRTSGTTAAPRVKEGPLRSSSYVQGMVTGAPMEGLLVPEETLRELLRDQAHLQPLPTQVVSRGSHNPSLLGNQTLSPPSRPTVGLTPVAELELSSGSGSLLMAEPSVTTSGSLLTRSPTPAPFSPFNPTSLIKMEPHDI
ETV5, sequence (P41161 whole entry): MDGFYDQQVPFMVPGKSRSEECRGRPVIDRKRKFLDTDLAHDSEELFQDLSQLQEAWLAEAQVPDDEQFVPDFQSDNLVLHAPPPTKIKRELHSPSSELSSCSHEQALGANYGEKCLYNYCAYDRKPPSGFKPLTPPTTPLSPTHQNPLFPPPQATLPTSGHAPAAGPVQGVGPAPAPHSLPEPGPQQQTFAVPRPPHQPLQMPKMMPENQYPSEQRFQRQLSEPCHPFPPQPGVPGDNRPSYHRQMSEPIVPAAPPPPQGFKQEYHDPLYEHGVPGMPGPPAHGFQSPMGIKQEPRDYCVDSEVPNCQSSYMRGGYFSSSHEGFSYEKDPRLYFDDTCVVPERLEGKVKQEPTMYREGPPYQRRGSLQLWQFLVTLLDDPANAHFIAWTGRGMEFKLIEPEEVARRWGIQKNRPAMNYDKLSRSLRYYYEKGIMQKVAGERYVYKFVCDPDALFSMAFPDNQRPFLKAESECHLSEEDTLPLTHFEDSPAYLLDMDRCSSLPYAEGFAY
ETV6, sequence (P41212 whole entry): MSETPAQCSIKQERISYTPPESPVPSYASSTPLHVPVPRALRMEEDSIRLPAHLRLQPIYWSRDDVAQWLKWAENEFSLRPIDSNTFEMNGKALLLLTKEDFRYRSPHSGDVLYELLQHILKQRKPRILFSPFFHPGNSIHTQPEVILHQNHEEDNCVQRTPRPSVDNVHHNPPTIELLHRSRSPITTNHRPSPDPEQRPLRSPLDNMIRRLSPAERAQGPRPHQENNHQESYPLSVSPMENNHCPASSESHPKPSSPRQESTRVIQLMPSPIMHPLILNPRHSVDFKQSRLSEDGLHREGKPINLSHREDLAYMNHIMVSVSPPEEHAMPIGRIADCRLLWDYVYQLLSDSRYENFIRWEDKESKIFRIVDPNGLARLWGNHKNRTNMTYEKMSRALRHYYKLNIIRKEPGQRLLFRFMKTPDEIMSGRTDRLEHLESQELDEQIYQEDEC
CRX, sequence (O43186 whole entry): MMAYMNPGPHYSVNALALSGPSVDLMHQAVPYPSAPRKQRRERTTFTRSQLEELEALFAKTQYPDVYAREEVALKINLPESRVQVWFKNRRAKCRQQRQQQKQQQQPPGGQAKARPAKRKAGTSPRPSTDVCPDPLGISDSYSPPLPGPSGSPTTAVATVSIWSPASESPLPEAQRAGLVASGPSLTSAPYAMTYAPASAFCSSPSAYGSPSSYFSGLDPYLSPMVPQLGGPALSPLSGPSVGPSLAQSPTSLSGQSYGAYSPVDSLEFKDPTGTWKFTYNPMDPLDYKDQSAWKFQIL
ETV1, sequence (P50549 whole entry): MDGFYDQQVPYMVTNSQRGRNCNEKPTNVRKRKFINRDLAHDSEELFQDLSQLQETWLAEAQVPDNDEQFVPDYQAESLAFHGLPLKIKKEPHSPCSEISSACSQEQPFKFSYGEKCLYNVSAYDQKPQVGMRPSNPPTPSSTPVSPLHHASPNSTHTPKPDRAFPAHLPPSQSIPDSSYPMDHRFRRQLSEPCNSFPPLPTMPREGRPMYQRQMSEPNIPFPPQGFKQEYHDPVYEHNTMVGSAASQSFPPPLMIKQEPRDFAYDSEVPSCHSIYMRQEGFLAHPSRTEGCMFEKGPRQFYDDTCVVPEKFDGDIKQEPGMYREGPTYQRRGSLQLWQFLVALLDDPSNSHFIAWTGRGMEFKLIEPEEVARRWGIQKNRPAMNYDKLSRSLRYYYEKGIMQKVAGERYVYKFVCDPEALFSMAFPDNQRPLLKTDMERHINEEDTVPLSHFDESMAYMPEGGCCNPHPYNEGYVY
HSF1, sequence (Q00613 whole entry): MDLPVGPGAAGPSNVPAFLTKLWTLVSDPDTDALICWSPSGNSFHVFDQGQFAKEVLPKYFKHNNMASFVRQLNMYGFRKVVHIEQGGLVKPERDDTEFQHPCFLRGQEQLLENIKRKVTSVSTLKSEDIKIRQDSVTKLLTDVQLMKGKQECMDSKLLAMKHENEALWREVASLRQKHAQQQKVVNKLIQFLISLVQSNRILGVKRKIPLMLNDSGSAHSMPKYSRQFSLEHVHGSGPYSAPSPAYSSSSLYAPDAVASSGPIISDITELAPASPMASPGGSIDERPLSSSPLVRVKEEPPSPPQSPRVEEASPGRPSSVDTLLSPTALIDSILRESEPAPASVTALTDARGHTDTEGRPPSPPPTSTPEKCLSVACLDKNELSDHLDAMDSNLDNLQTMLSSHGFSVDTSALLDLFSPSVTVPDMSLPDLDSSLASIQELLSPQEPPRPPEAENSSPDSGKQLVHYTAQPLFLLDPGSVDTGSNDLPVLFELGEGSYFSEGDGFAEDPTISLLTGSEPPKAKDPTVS

As for CCTAAG, the binding signal with FEV is 1.14 fold enrichment (6-mer frequency, TF over GST control); with ETV5, 1.2 fold enrichment (6-mer frequency, TF over GST control); in the assay with HSF1 it was 1.35 fold enrichment (6-mer frequency, TF over GST control); in the assay with SPIC it was 1.14 fold enrichment (6-mer frequency, TF over GST control); with ELF4, 1.26 fold enrichment (6-mer frequency, TF over GST control); in the assay with ELK4 it was 1.27 fold enrichment (6-mer frequency, TF over GST control). The binding signal with ETV2 was 1.08 fold enrichment (6-mer frequency, TF over GST control); with ELF3 it was 1.09 fold enrichment (6-mer frequency, TF over GST control); with CRX, 1.85 fold enrichment (6-mer frequency, TF over GST control); with ETV1, 1.09 fold enrichment (6-mer frequency, TF over GST control); in the assay with ERF it was 1.11 fold enrichment (6-mer frequency, TF over GST control); in the assay with ETV3L, 1.12 fold enrichment (6-mer frequency, TF over GST control). The binding signal in the assay with ETS2 is 1.09 fold enrichment (6-mer frequency, TF over GST control); with SPDEF, 1.08 fold enrichment (6-mer frequency, TF over GST control); with ETV7 it was 1.09 fold enrichment (6-mer frequency, TF over GST control); with ELF5 it was 1.11 fold enrichment (6-mer frequency, TF over GST control); with ETV3 it was 1.06 fold enrichment (6-mer frequency, TF over GST control); in the assay with ETV6, 1.11 fold enrichment (6-mer frequency, TF over GST control).
